Screening results deposited in PubChem by National Center for Advancing Translational Sciences (NCATS).
The entries come from a sample that favours hits as a whole.
Pf Dd2 growth = blocks in vitro growth of P. falciparum Dd2; P. falciparum Dd2 growth, SYBR Green, 72 h; Potency, µM (titrated, usually from 28.9 µM), usual class: inhibitors; 120,000 compounds, 4.3% hits; AID 1347417; active = well fitted inhibition curve with a large enough effect; note: nearly all actives have a fitted effect of over 65% in size
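Infected erythrocytes (Dd2, 0.3% parasitemia, 2.5% hematocrit final) are added to compound in RPMI-1640/Albumax II medium, grown 72 h at 37C in low oxygen, then lysed with saponin/Triton-X containing SYBR Green and read by fluorescence.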
Hits are given with their value.

How did COc1ccc(-c2cc(C[C@H]3CNCC[C@H]3CC(=O)N3CCOCC3)no2)cc1 do in these assays?
Pf Dd2 growth: inactive

What do the screens show for `CCn1cc2nc(SCc3cccc(Cl)c3)n(Cc3ccc(C)cc3)c(=O)c2n1`?
Pf Dd2 growth: inactive

How did O=C(CSc1nc(-c2cccc(F)c2)[nH]c1-c1ccccc1)Nc1ccc2c(c1)OCCO2 do in these assays?
Pf Dd2 growth: 11µM

How did Clc1ccccc1C1(c2ccnc(NCc3ccncc3)n2)CCNCC1 do in these assays?
Pf Dd2 growth: inactive

How did CCOc1ccc(CCCNC(=O)c2c(C)cc(C)n(C)c2=O)cc1OCC do in these assays?
Pf Dd2 growth: inactive

What do the screens show for `COC1CCOC2(CCN(C(=O)Nc3cccc(F)c3)CC2)C1` (stereo not given)?
Pf Dd2 growth: inactive

How did Cc1ccccc1-n1nc(C)c(CCC(=O)N2CCSCC2)c1Oc1ccccc1F do in these assays?
Pf Dd2 growth: inactive

What do the screens show for `COC(=O)[C@@H](Cc1cccnc1)NC(=O)[C@H]1CN(C(=O)c2cccnc2)CCN1S(=O)(=O)c1ccccc1`?
Pf Dd2 growth: inactive

Results for C#CCN(C)Cc1nc(C2(O)CCN(C(=O)Cc3ccccc3)CC2)cs1 ?
Pf Dd2 growth: inactive

How did CC1(C)[C@H]2CC[C@@H](CNC(=O)c3ccncc3)[C@@H]1C2 do in these assays?
Pf Dd2 growth: inactive

Results for CCNC(=O)c1cccnc1OC1CCN(Cc2ccccn2)C1 (stereo not given) ?
Pf Dd2 growth: inactive

Results for Cc1nn(-c2ccccc2)c(=O)n1CC(=O)NCC1OCCc2ccccc21 (stereo not given) ?
Pf Dd2 growth: inactive

Results for COc1cccc(CNC(=O)c2nnn3cc(C)[nH]c(=O)c23)c1 ?
Pf Dd2 growth: inactive

What do the screens show for `CCS(=O)(=O)N1CC(n2cc(C(=O)NCC3CC3)nn2)C1`?
Pf Dd2 growth: inactive

How did CC(C)(C)CN[C@@H]1CO[C@H](CNC(=O)c2ccc(F)cc2)[C@H]1O do in these assays?
Pf Dd2 growth: inactive

Results for CCCC(=O)NC1CCN(c2ccccc2)C1=O (stereo not given) ?
Pf Dd2 growth: inactive

How did CN(C)C(=O)c1cccnc1OC1CCNCC1 do in these assays?
Pf Dd2 growth: inactive

What do the screens show for `Cc1nc(-n2nc(C)c(Cc3ccc4c(c3)OCO4)c2C)sc1C(=O)Nc1ccc(Cl)cc1`?
Pf Dd2 growth: inactive

What do the screens show for `CC(C)S(=O)(=O)CCNc1nccc(-c2cccnc2)n1`?
Pf Dd2 growth: inactive

Results for C#CCNC(=O)C[C@@H]1c2nc(NC(=O)c3ccc(F)cc3)sc2C[C@@H]2[C@](C)(CO)[C@H](O)CC[C@]21C ?
Pf Dd2 growth: inactive

What do the screens show for `CCN(CC)Cc1cnc2c(C(=O)NCCc3cccs3)cnn2c1`?
Pf Dd2 growth: inactive

Results for O=C(CC1CCCCN(Cc2ccccc2)C1=O)Nc1ccc(F)cc1F (stereo not given) ?
Pf Dd2 growth: inactive

Results for C[C@]1(CO)[C@H]2Cc3sc(NC(=O)c4cccc(F)c4)nc3[C@@H](CC(=O)NCc3ccco3)[C@]2(C)CC[C@H]1O ?
Pf Dd2 growth: 8.91µM

What do the screens show for `O=C1NCC2(CCCN(C(=O)CCc3ccc(=O)[nH]n3)C2)O1` (stereo not given)?
Pf Dd2 growth: inactive

Results for COc1ccc(C(=O)NCc2nnc3ccc(-c4ccc(F)cc4)nn23)c(OC)n1 ?
Pf Dd2 growth: inactive

How did O=C(COc1ccccc1Cl)c1ccc2c(c1)N(CC(=O)N1CCCC1)C(=O)CO2 do in these assays?
Pf Dd2 growth: inactive

How did COC(=O)c1ccc2c(=O)n(CCCCCC(=O)N3CCN(c4cc(Cl)ccc4C)CC3)c(=O)[nH]c2c1 do in these assays?
Pf Dd2 growth: 10µM

Results for COCC(=O)N1CCC2(C1)C(=O)N(CCc1ccccc1)c1ccccc12 (stereo not given) ?
Pf Dd2 growth: inactive

How did CCOc1ccc(CCNC(=O)c2ccc(-n3c(C)cc4c3CCC(C)C4)cc2)cc1OCC (stereo not given) do in these assays?
Pf Dd2 growth: 8.91µM

How did COc1ccc(-c2nc3c(c(=O)[nH]2)CCN(C(=O)Nc2cc(F)cc(F)c2)C3)cc1 do in these assays?
Pf Dd2 growth: inactive

How did CC(C)N(C)Cc1nnnn1CC(=O)N1CCC(CCn2cccn2)CC1 do in these assays?
Pf Dd2 growth: inactive

What do the screens show for `COc1ccc(-c2cc(N3CCCN(C(=O)c4ccc(C)s4)CC3)n[nH]2)cc1`?
Pf Dd2 growth: inactive

What do the screens show for `COC(=O)COc1ccc(-c2nnc(Nc3ccc(O)cc3)c3ccccc23)cc1`?
Pf Dd2 growth: inactive

What do the screens show for `Cn1c(Cn2cccn2)nnc1C1CCCN(C(=O)c2cccc(F)c2)C1` (stereo not given)?
Pf Dd2 growth: inactive

How did CCOc1ccc(-c2ccc(NS(=O)(=O)c3ccc(C)cc3)cc2)nn1 do in these assays?
Pf Dd2 growth: 10µM

What do the screens show for `Cc1ncccc1C(=O)N1CCCCCCNC(=O)[C@@H]2CCCC[C@@H]21`?
Pf Dd2 growth: inactive

How did Cc1ccccc1NC(=O)CN1C(=O)C(c2ccccc2)=NC12CCCCCC2 do in these assays?
Pf Dd2 growth: inactive

Results for Cc1cc(C(=O)N2CC(F)(F)C[C@H]2c2nnc(C3CC3)o2)c(C)o1 ?
Pf Dd2 growth: inactive

Results for COc1ccc(OC)c(NC(=O)C2CCCN(S(=O)(=O)c3c(C)nn(C)c3C)C2)c1 (stereo not given) ?
Pf Dd2 growth: inactive

How did CC(C)(C)c1ccc(-c2cc(C[C@H]3CNCC[C@H]3CC(=O)NCCN3CCOCC3)no2)cc1 do in these assays?
Pf Dd2 growth: 10µM

Results for CCc1nc(-c2c3n(c(=O)n(CC(=O)Nc4cccc(C)c4C)c2=O)CCCC3)no1 ?
Pf Dd2 growth: inactive

What do the screens show for `COc1cccc(CC(=O)N2CCCCCCNC(=O)CC2)c1`?
Pf Dd2 growth: inactive

What do the screens show for `CCC[C@H]1C[C@H]1C(=O)N1CCC2(CCC(=O)N(CC(N)=O)C2)CC1`?
Pf Dd2 growth: inactive

Results for Cc1cccc(NC(=O)c2c(C)oc3ncnc(N4CCCCC4)c23)c1C ?
Pf Dd2 growth: inactive

Results for CC(C)C[C@@H]1N[C@H](C(=O)NCc2ccccc2Cl)Cc2c[nH]c3cccc1c23 ?
Pf Dd2 growth: inactive

What do the screens show for `O=C(NCc1ccccc1)C1Cn2cccc2C(=O)N1Cc1cccnc1` (stereo not given)?
Pf Dd2 growth: inactive

Results for CC1=NOC2(CCN(C(=O)c3ccc(F)cc3)CC2)C1 ?
Pf Dd2 growth: inactive

Results for Cc1cnc(C(=O)NCCc2ncc(C)n2C2CC2)cn1 ?
Pf Dd2 growth: inactive

What do the screens show for `Cc1nc2c(C(=O)NC(C)c3ccccc3)cnn2c(C)c1Cc1ccccc1` (stereo not given)?
Pf Dd2 growth: 8.91µM

What do the screens show for `CCC(C)S(=O)(=O)c1oc(-c2cccs2)nc1S(=O)(=O)c1ccccc1` (stereo not given)?
Pf Dd2 growth: 13µM

Results for O=C(NC1CC1)c1ccc2c(c1)OCCN(c1cccc(OC(F)(F)F)c1)C2 ?
Pf Dd2 growth: 3.5µM

How did N#Cc1ccc(C(=O)NC2CCN(c3cc(-c4ccc(Cl)cc4)[nH]n3)C2)cc1 (stereo not given) do in these assays?
Pf Dd2 growth: 7.94µM

How did Cc1ccc(CNC(=O)c2ccc(Cn3c(SCc4ccccc4F)nc4cccnc43)cc2)cc1 do in these assays?
Pf Dd2 growth: inactive

How did Cc1nn(C)c2ncnc(N3CCCC(Cc4nc5ccccc5[nH]4)C3)c12 (stereo not given) do in these assays?
Pf Dd2 growth: inactive

How did O=C(CN1C(=O)C(c2ccccc2)=NC12CCCC2)Nc1ccc(C(F)(F)F)cc1 do in these assays?
Pf Dd2 growth: inactive

What do the screens show for `COc1ncccc1-c1cc(-c2ccc(=O)[nH]c2)c2cncn2c1`?
Pf Dd2 growth: inactive
